# From PubChem BioAssay AID1159580 (chemical genetic matrix, 2015)
# Among all 5,500 compounds or so, about 2,000 (36%) were called active. About 18% were inconclusive and are not listed. No stated cut-off is given here; in the data, active means normalized growth mostly below about 0.91 (no sharp cut-off); inconclusive means no clear call, values can overlap the other calls; inactive means mostly above about 0.92. Some of the results follow.
# Assay: chemical genetic growth profiling, strain panel (AID 1159580);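 further: tested at 20 µM; growth read once vehicle control cultures reached saturation at 30 °C; 1 = growth at the plate median or of vehicle wells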
# Settings: growth OD
compound,measurement,setting,value
CC1=CCc2c(cc3oc(C)cc(=O)c3c2O)OC1,normalized growth,"S. cerevisiae deletion strains, locus YJR075W, strain HOC1, stronger effect = lower value",0.926 (inactive)
same,normalized growth,"S. cerevisiae deletion strains, locus YKL009W, strain mrt4, stronger effect = lower value",0.912 (inactive)
same,normalized growth,"S. cerevisiae deletion strains, locus YKL068W, stronger effect = lower value",0.974 (inactive)
same,normalized growth,"S. cerevisiae deletion strains, locus YKL085W, strain MDH1 (second series), stronger effect = lower value",0.903 (active)
same,normalized growth,"S. cerevisiae deletion strains, locus YKL085W, strain MDH1, stronger effect = lower value",0.903 (active)
same,normalized growth,"S. cerevisiae deletion strains, locus YKL160W, strain elf1, stronger effect = lower value",0.978 (inactive)
same,normalized growth,"S. cerevisiae deletion strains, locus YKL190W, strain CNB1, stronger effect = lower value",0.902 (active)
same,normalized growth,"S. cerevisiae deletion strains, locus YKR001C, strain vps1, stronger effect = lower value",0.759 (active)
same,normalized growth,"S. cerevisiae deletion strains, locus YKR026C, strain gcn3, stronger effect = lower value",0.951 (inactive)
same,normalized growth,"S. cerevisiae deletion strains, locus YKR091W, strain srl3, stronger effect = lower value",0.977 (inactive)
same,normalized growth,"S. cerevisiae deletion strains, locus YLL001W, strain dnm1, stronger effect = lower value",0.968 (inactive)
same,normalized growth,"S. cerevisiae deletion strains, locus YLL026W, stronger effect = lower value",0.97 (inactive)
same,normalized growth,"S. cerevisiae deletion strains, locus YLL041C, strain sdh2, stronger effect = lower value",0.972 (inactive)
same,normalized growth,"S. cerevisiae deletion strains, locus YLR027C, strain aat2, stronger effect = lower value",0.984 (inactive)
same,normalized growth,"S. cerevisiae deletion strains, locus YLR039C, strain RIC1, stronger effect = lower value",0.766 (inactive)
same,normalized growth,"S. cerevisiae deletion strains, locus YLR058C, strain SHM2, stronger effect = lower value",0.923 (inactive)
same,normalized growth,"S. cerevisiae deletion strains, locus YLR102C, strain apc9, stronger effect = lower value",0.97 (inactive)
same,normalized growth,"S. cerevisiae deletion strains, locus YLR113W, strain HOG1, stronger effect = lower value",0.931 (inactive)
same,normalized growth,"S. cerevisiae deletion strains, locus YLR221C, strain rsa3, stronger effect = lower value",0.944 (inactive)
same,normalized growth,"S. cerevisiae deletion strains, locus YLR258W, strain gsy2, stronger effect = lower value",0.95 (inactive)
same,normalized growth,"S. cerevisiae deletion strains, locus YLR262C, strain YPT6 (second series), stronger effect = lower value",0.883 (inactive)
same,normalized growth,"S. cerevisiae deletion strains, locus YLR262C, strain YPT6, stronger effect = lower value",0.772 (inactive)
same,normalized growth,"S. cerevisiae deletion strains, locus YLR268W, strain sec22, stronger effect = lower value",0.869 (active)
same,normalized growth,"S. cerevisiae deletion strains, locus YLR320W, strain mms22, stronger effect = lower value",0.932 (inactive)
same,normalized growth,"S. cerevisiae deletion strains, locus YLR330W, strain CHS5, stronger effect = lower value",0.944 (inactive)
same,normalized growth,"S. cerevisiae deletion strains, locus YLR342W, strain FKS1 (second series), stronger effect = lower value",0.792 (active)
same,normalized growth,"S. cerevisiae deletion strains, locus YLR342W, strain FKS1, stronger effect = lower value",1 (inactive)
same,normalized growth,"S. cerevisiae deletion strains, locus YLR357W, strain rsc2, stronger effect = lower value",1.01 (inactive)
same,normalized growth,"S. cerevisiae deletion strains, locus YLR370C, strain arc18, stronger effect = lower value",0.998 (inactive)
same,normalized growth,"S. cerevisiae deletion strains, locus YLR371W, strain rom2, stronger effect = lower value",0.916 (inactive)
same,normalized growth,"S. cerevisiae deletion strains, locus YLR384C, strain iki3, stronger effect = lower value",0.988 (inactive)
same,normalized growth,"S. cerevisiae deletion strains, locus YLR418C, strain cdc73, stronger effect = lower value",0.639 (active)
same,normalized growth,"S. cerevisiae deletion strains, locus YML016C, strain PPZ1, stronger effect = lower value",0.953 (inactive)
same,normalized growth,"S. cerevisiae deletion strains, locus YML032C, strain rad52, stronger effect = lower value",0.917 (inactive)
same,normalized growth,"S. cerevisiae deletion strains, locus YML120C, strain ndi1, stronger effect = lower value",0.957 (inactive)
same,normalized growth,"S. cerevisiae deletion strains, locus YML124C, strain tub3, stronger effect = lower value",0.966 (inactive)
same,normalized growth,"S. cerevisiae deletion strains, locus YMR058W, strain fet3, stronger effect = lower value",0.936 (inactive)
same,normalized growth,"S. cerevisiae deletion strains, locus YMR078C, strain ctf18, stronger effect = lower value",0.956 (inactive)
same,normalized growth,"S. cerevisiae deletion strains, locus YMR125W, strain sto1, stronger effect = lower value",0.975 (inactive)
same,normalized growth,"S. cerevisiae deletion strains, locus YMR129W, stronger effect = lower value",0.967 (inactive)
same,normalized growth,"S. cerevisiae deletion strains, locus YMR205C, strain PFK2, stronger effect = lower value",0.971 (inactive)
same,normalized growth,"S. cerevisiae deletion strains, locus YMR223W, strain ubp8, stronger effect = lower value",0.902 (active)
same,normalized growth,"S. cerevisiae deletion strains, locus YMR231W, strain pep5, stronger effect = lower value",0.998 (inactive)
same,normalized growth,"S. cerevisiae deletion strains, locus YMR263W, strain SAP30, stronger effect = lower value",0.865 (active)
same,normalized growth,"S. cerevisiae deletion strains, locus YMR307W, strain GAS1, stronger effect = lower value",0.733 (inactive)
same,normalized growth,"S. cerevisiae deletion strains, locus YNL067W, strain RPL9B, stronger effect = lower value",0.844 (active)
same,normalized growth,"S. cerevisiae deletion strains, locus YNL071W, strain lat1, stronger effect = lower value",0.979 (inactive)
same,normalized growth,"S. cerevisiae deletion strains, locus YNL128W, strain TEP1, stronger effect = lower value",0.881 (inactive)
same,normalized growth,"S. cerevisiae deletion strains, locus YNL153C, strain GIM3, stronger effect = lower value",0.858 (active)
same,normalized growth,"S. cerevisiae deletion strains, locus YNL183C, strain NPR1, stronger effect = lower value",0.92 (inactive)
same,normalized growth,"S. cerevisiae deletion strains, locus YNL209W, strain ssb2, stronger effect = lower value",1.01 (inactive)
same,normalized growth,"S. cerevisiae deletion strains, locus YNL233W, strain BNI4, stronger effect = lower value",0.807 (active)
same,normalized growth,"S. cerevisiae deletion strains, locus YNL248C, strain rpa49, stronger effect = lower value",0.971 (inactive)
same,normalized growth,"S. cerevisiae deletion strains, locus YNL250W, strain rad50, stronger effect = lower value",0.971 (inactive)
same,normalized growth,"S. cerevisiae deletion strains, locus YNL271C, strain bni1, stronger effect = lower value",0.959 (inactive)
same,normalized growth,"S. cerevisiae deletion strains, locus YNL298W, strain CLA4, stronger effect = lower value",0.925 (inactive)
same,normalized growth,"S. cerevisiae deletion strains, locus YNL307C, strain MCK1, stronger effect = lower value",0.651 (active)
same,normalized growth,"S. cerevisiae deletion strains, locus YNL322C, strain KRE1 (second series), stronger effect = lower value",0.984 (inactive)
same,normalized growth,"S. cerevisiae deletion strains, locus YNL322C, strain KRE1, stronger effect = lower value",0.94 (inactive)
same,normalized growth,"S. cerevisiae deletion strains, locus YNR049C, strain mso1, stronger effect = lower value",0.981 (inactive)
same,normalized growth,"S. cerevisiae deletion strains, locus YNR052C, strain pop2, stronger effect = lower value",0.973 (inactive)
same,normalized growth,"S. cerevisiae deletion strains, locus YOL006C, strain TOP1, stronger effect = lower value",0.554 (inactive)
same,normalized growth,"S. cerevisiae deletion strains, locus YOL012C, strain htz1",1.55 (inactive)
same,normalized growth,"S. cerevisiae deletion strains, locus YOL147C, strain pex11, stronger effect = lower value",0.922 (active)
same,normalized growth,"S. cerevisiae deletion strains, locus YOR001W, strain rrp6, stronger effect = lower value",0.969 (inactive)
same,normalized growth,"S. cerevisiae deletion strains, locus YOR061W, strain CKA2, stronger effect = lower value",0.972 (inactive)
same,normalized growth,"S. cerevisiae deletion strains, locus YOR069W, strain VPS5, stronger effect = lower value",0.973 (inactive)
same,normalized growth,"S. cerevisiae deletion strains, locus YOR070C, strain gyp1, stronger effect = lower value",0.965 (inactive)
same,normalized growth,"S. cerevisiae deletion strains, locus YOR080W, strain dia2, stronger effect = lower value",0.986 (inactive)
same,normalized growth,"S. cerevisiae deletion strains, locus YOR083W, strain WHI5, stronger effect = lower value",0.951 (inactive)
same,normalized growth,"S. cerevisiae deletion strains, locus YOR106W, strain vam3, stronger effect = lower value",0.945 (inactive)
same,normalized growth,"S. cerevisiae deletion strains, locus YOR136W, strain idh2, stronger effect = lower value",0.963 (inactive)
same,normalized growth,"S. cerevisiae deletion strains, locus YOR144C, strain elg1, stronger effect = lower value",0.979 (inactive)
same,normalized growth,"S. cerevisiae deletion strains, locus YOR184W, strain ser1, stronger effect = lower value",0.782 (active)
same,normalized growth,"S. cerevisiae deletion strains, locus YOR231W, strain MKK1, stronger effect = lower value",0.958 (inactive)
same,normalized growth,"S. cerevisiae deletion strains, locus YOR265W, strain rbl2, stronger effect = lower value",0.983 (inactive)
same,normalized growth,"S. cerevisiae deletion strains, locus YOR270C, strain vph1, stronger effect = lower value",0.683 (active)
same,normalized growth,"S. cerevisiae deletion strains, locus YOR290C, strain snf2, stronger effect = lower value",0.979 (inactive)
same,normalized growth,"S. cerevisiae deletion strains, locus YOR316C, strain cot1, stronger effect = lower value",0.974 (inactive)
same,normalized growth,"S. cerevisiae deletion strains, locus YPL051W, strain arl3, stronger effect = lower value",0.976 (inactive)
same,normalized growth,"S. cerevisiae deletion strains, locus YPL055C, strain LGE1, stronger effect = lower value",0.716 (active)
same,normalized growth,"S. cerevisiae deletion strains, locus YPL078C, strain atp4, stronger effect = lower value",0.926 (inactive)
same,normalized growth,"S. cerevisiae deletion strains, locus YPL106C, strain sse1, stronger effect = lower value",0.952 (inactive)
same,normalized growth,"S. cerevisiae deletion strains, locus YPL240C, strain hsp82, stronger effect = lower value",0.97 (inactive)
same,normalized growth,"S. cerevisiae deletion strains, locus YPL241C, strain CIN2, stronger effect = lower value",0.973 (inactive)
same,normalized growth,"S. cerevisiae deletion strains, locus YPL256C, strain CLN2, stronger effect = lower value",0.99 (inactive)
same,normalized growth,"S. cerevisiae deletion strains, locus YPR119W, strain clb2, stronger effect = lower value",0.956 (inactive)
same,normalized growth,"S. cerevisiae deletion strains, locus YPR141C, strain kar3, stronger effect = lower value",0.972 (inactive)
same,normalized growth,"S. cerevisiae deletion strains, locus YPR163C, strain tif3, stronger effect = lower value",0.921 (inactive)
same,normalized growth,"S. cerevisiae deletion strains, locus YPR167C, strain met16, stronger effect = lower value",0.963 (inactive)
same,normalized growth,"S. cerevisiae deletion strains, strain wtn01, stronger effect = lower value",0.843 (active)
same,normalized growth,"S. cerevisiae strains, strain wild type, stronger effect = lower value",0.878 (active)
